aSyn 5UTR act = Activators via SNCA 5'UTR binding, MLPCN. alpha-synuclein 5'UTR reporter, activators screen. activity score, % (tested at 7.5 µM), hits read low. actives 7.1% (n = 300,000); in the data active = activity score below about -60%
Large screens that a line does not name were inactive. Not all results are given here.

N/C(=N\OC(=O)c1ccccc1)c1ccncc1	aSyn 5UTR act -122
Cc1cccc2c1ncc1c(=O)n(-c3ccccc3)[nH]c12	aSyn 5UTR act -145.9
C=C1c2ccccc2NC(=S)N1Cc1ccc2c(c1)OCO2	aSyn 5UTR act -99.0
COc1ccc(CC(=O)Nc2ccccc2C(=O)NCCc2ccccc2)cc1	aSyn 5UTR act -101.0
CCOc1ccc(N2C(=O)/C(=C/c3ccccc3)N=C2SC)cc1	aSyn 5UTR act -89
N#Cc1ccc(-c2cccs2)nc1SCc1cccnc1	none
Cc1ccc(C(=O)CCc2ccc(N)cc2)cc1	aSyn 5UTR act -77.3
COc1cccc(-c2nnc(NC(=O)C(C)C)o2)c1	aSyn 5UTR act -67
O=C(Nc1cc(Cl)cc(Cl)c1)c1cccc(OC(F)F)c1	aSyn 5UTR act -97.7
O=C(CCl)Nc1c(C(=O)Nc2ccc3c(c2)OCCO3)oc2ccccc12	aSyn 5UTR act -139
c1ccn2cc(-c3ccc4c(c3)OCCO4)nc2c1	none
O=C(Nc1cc2c(ccc3ccccc32)oc1=O)C1CCCCC1	aSyn 5UTR act -62
Cc1ccc2c(CN3CCC(C)CC3)cc(=O)oc2c1C	aSyn 5UTR act -126
Cc1cc(C(=O)N/N=C/c2cc(N=Nc3ccccc3)ccc2O)n[nH]1	none
CC(C)CN1C(=O)c2ccc(NC(=O)c3cccs3)cc2C1=O	aSyn 5UTR act -129.5
COc1ccc(CNC(=O)C(C)Sc2nc3ccccc3c(=O)n2CCCN2CCOCC2)cc1 (stereo not drawn)	none
Cc1ccc2cc(/C=N/Nc3nc4ccccc4[nH]3)c(Cl)nc2c1	aSyn 5UTR act -110.9
Brc1ccccc1OCCCn1cnc2ccccc21	aSyn 5UTR act -93
O=C(NCc1cccs1)Nc1ccc(Cl)cc1	aSyn 5UTR act -98.5
CC(=O)Nc1ccc2nc(-c3cccn3C)[nH]c2c1	aSyn 5UTR act -87.9
CCOC(=O)C1CCN(C(=O)c2cc3cc4cc(OC)ccc4nc3o2)CC1	aSyn 5UTR act -71
O=C(Nc1nc2ccccc2s1)Nc1ccc(F)cc1F	aSyn 5UTR act -119
COc1ccc(-c2csc(=Nc3ccccc3)n2CCO)cc1	aSyn 5UTR act -100
Cc1cc2nnc(SCC(=O)NCc3ccco3)n2c2ccccc12	aSyn 5UTR act -184
C#CCSc1nnc(-c2ccc(C)cc2)o1	aSyn 5UTR act -164
O=C(Nc1ccc2c(c1)OCO2)Nc1ccc(Cl)cc1Cl	aSyn 5UTR act -112
Cc1ccc(C(=O)N/N=C/c2ccc([N+](=O)[O-])s2)cc1	none
Oc1c(C2=NCCNC(C(F)(F)F)=C2)ccc2ccccc12	aSyn 5UTR act -193.4
Cc1ccc(/C=N/Nc2ccc(Cl)c(C(=O)O)c2)s1	aSyn 5UTR act -153
CCc1nnc(NC(=O)/C=C/c2ccco2)s1	aSyn 5UTR act -501
CC(=O)c1ccc(-c2nnc(CCC(=O)N3CCCC(C(=O)CC(C)C)C3)o2)s1 (stereo not drawn)	aSyn 5UTR act -157
COc1cc(CC(=O)OCC(=O)c2ccc3c(c2)OCCO3)cc(OC)c1OC	none
COc1ccc(C(=O)c2ccsc2N)cc1	aSyn 5UTR act -97
C=CCOc1ccc(C(=O)NC2CCCCC2)cc1	aSyn 5UTR act -161
COc1cc(/C=N/N=C2/NC(=O)C(CC(=O)O)S2)ccc1OCc1cccc(Cl)c1 (stereo not drawn)	aSyn 5UTR act -184.9
Cc1ccc(C2=NNC(C(O)C(O)C(O)C(O)CO)S2)cc1 (stereo not drawn)	aSyn 5UTR act -103.2
O=C(Nc1cccc(-c2cn3ccccc3n2)c1)c1ccccc1	aSyn 5UTR act -64.5
Cc1ccc(S(=O)(=O)N/N=c2\sc3ccccc3n2C)cc1	aSyn 5UTR act -115
O=S1(=O)N=C(Nc2ccc(N3CCOCC3)c(Cl)c2)c2ccccc21	aSyn 5UTR act -192.7
CCN(CC)S(=O)(=O)c1cc(OC)ccc1N=Nc1ccc(O)c2ncccc12	none
O=C(/C=C/c1ccco1)NCCc1ccccc1	aSyn 5UTR act -126
COc1cccc(C(=O)Nc2ccc(-c3nnc(-c4ccco4)o3)cc2)c1	aSyn 5UTR act -127
CN1C(=O)C2C=CC1C1C(=O)N(c3ccccc3)C(=O)C21 (stereo not drawn)	aSyn 5UTR act -302
C/C(N)=C(/C#N)C(=O)CSc1nnc(Nc2cccc(C)c2)s1	aSyn 5UTR act -180
COc1ccccc1NC(=O)CSc1ccc(-c2ccc(-n3cccn3)cc2)nn1	aSyn 5UTR act -112.6
Fc1cc(F)c2nc(N3CCCCC3)sc2c1	aSyn 5UTR act -98
CS(=O)(=O)N1CCc2cc(C(=O)Nc3ccc(Cl)cc3)ccc21	aSyn 5UTR act -138
O=C(O)c1cc(N/N=C/c2cccc3ccccc23)ccc1Cl	aSyn 5UTR act -131
CCCNC(=O)C1CC(=O)N(c2ccc(OCc3ccc(Cl)cc3)cc2)C1 (stereo not drawn)	aSyn 5UTR act -108
Cc1cccc(C)c1NC(=O)/C(C#N)=C/c1ccc(-c2ccc(C(=O)O)cc2)o1	aSyn 5UTR act -127
COc1ccc(C(C)NC(=O)Nc2ccc(C(C)=O)cc2)cc1OC (stereo not drawn)	aSyn 5UTR act -100
Nc1nnc(/C=C/c2cccc([N+](=O)[O-])c2)s1	aSyn 5UTR act -64
